From PubChem BioAssay (NCATS)
Results filed as inconclusive are left out. Active and inactive are the calls of the source. Calls follow the shape of the dose curve; as a rule, active = well fitted cell-killing curve with a large enough effect; inconclusive = small, poorly fitted or top-dose-only effect, or effect the other way; inactive = flat fitted curve, though single readings scatter. Where a SMILES comes first, the peptide text is derived from it.

Assays:
Test in all cases: Primary qHTS to identify gynecologic anti-cancer compounds using libraries of approved drugs and bioactive compounds (AID 1345084); also: nearly all actives have a fitted effect of over 55% in size
Hek293T = conditions: Gynecologic cancer cell panel viability, ATPlite luminescence, 48 h, control line for the selectivity index; series mostly up to 57.5 µM
In short: (§1)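 Luminescence from the ATPlite ATP-monitoring reagent indicates viable cell number; lower signal means cytotoxicity. Cells received compound 16 h after seeding and were exposed for 48 h across five concentrations.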

JEG-3 = conditions: Gynecologic cancer cell panel viability, ATPlite luminescence, 48 h; series mostly up to 57.5 µM
In short: as §1

OV90 = conditions: Gynecologic cancer cell panel viability, ATPlite luminescence, 48 h; series mostly up to 57.5 µM
In short: as §1

PA-1 = conditions: Gynecologic cancer cell panel viability, ATPlite luminescence, 48 h; series mostly up to 57.5 µM
In short: as §1

Tov-21-G = conditions: Gynecologic cancer cell panel viability, ATPlite luminescence, 48 h; series mostly up to 57.5 µM
In short: as §1

Tov112D = conditions: Gynecologic cancer cell panel viability, ATPlite luminescence, 48 h; series mostly up to 57.5 µM
In short: as §1

SKOV3 = conditions: Gynecologic cancer cell panel viability, ATPlite luminescence, 48 h; series mostly up to 57.5 µM
In short: as §1
% is scaled to controls: 0 for no effect and ±100 for the full control effect.

Cc1nn(C)c2c1C(c1ccc(C(F)(F)F)cc1)C(C#N)=C(N)O2 (stereo not given)
inactive: Potency (Hek293T) | Potency (JEG-3) | Potency (OV90) | Potency (PA-1) | Potency (Tov-21-G) | Potency (Tov112D)

COc1ccc(C(=O)O[C@H]2CC(C)=CC[C@@]3(C)[C@@H](OC(C)=O)C[C@@](O)(C(C)C)[C@H]23)cc1
inactive: Potency (Hek293T) | Potency (JEG-3) | Potency (OV90) | Potency (PA-1) | Potency (Tov-21-G) | Potency (Tov112D)

CC1CCC2(C(=O)OC3OC(CO)C(O)C(O)C3O)CCC3(C(=O)O)C(=CCC4C5(C)CCC(OC6OC(C)C(O)C(O)C6O)C(C)(C)C5CCC43C)C2C1C (stereo not given)
inactive: Potency (Hek293T) | Potency (JEG-3) | Potency (OV90) | Potency (PA-1) | Potency (Tov-21-G) | Potency (Tov112D)

CC1CCC2(C(=O)OC3OC(CO)C(O)C(O)C3O)CCC3(C)C(=CCC4C5(C)CC(O)C(O)C(C)(C(=O)O)C5CCC43C)C2C1(C)O (stereo not given)
inactive: Potency (Hek293T) | Potency (JEG-3) | Potency (OV90) | Potency (SKOV3) | Potency (Tov-21-G) | Potency (Tov112D)

C=C1CC[C@@H]2[C@](C)(CC[C@H](O)[C@@]2(C)CCC=C(C)C)[C@@H]1Cc1c[nH]c2ccccc12
inactive: Potency (Hek293T) | Potency (JEG-3) | Potency (OV90) | Potency (PA-1) | Potency (Tov-21-G) | Potency (Tov112D)

CC(C(=O)O)C1CCC2(C)C3C(=O)C=C4C(CCC(=O)C4(C)C)C3(C)CCC12C (stereo not given)
inactive: Potency (Hek293T) | Potency (JEG-3) | Potency (OV90) | Potency (PA-1) | Potency (Tov-21-G) | Potency (Tov112D)

CC(=O)[C@@H]1CC[C@]2(C(=O)O)CC[C@]3(C)C(CCC4[C@@]5(C)CC[C@H](O)C(C)(C)C5CC[C@]43C)C12 (stereo not given in full)
inactive: Potency (Hek293T) | Potency (JEG-3) | Potency (OV90) | Potency (PA-1) | Potency (Tov-21-G) | Potency (Tov112D)

C=CC(C)(C)O[C@@H]1O[C@H](CO[C@@H]2OC[C@](O)(CO)[C@H]2O)[C@@H](O)[C@H](O)[C@H]1O
inactive: Potency (Hek293T) | Potency (JEG-3) | Potency (OV90) | Potency (PA-1) | Potency (Tov-21-G) | Potency (Tov112D)

CC1(C)CC(=O)N(CCCCN2CCN(c3ncccn3)CC2)C(=O)C1
inactive: Potency (Hek293T) | Potency (JEG-3) | Potency (OV90) | Potency (SKOV3) | Potency (Tov-21-G) | Potency (Tov112D)

COc1cc(CC(COC2OC(CO)C(O)C(O)C2O)c2cc(/C=C/CO)cc(OC)c2O)ccc1O (stereo not given)
inactive: Potency (Hek293T) | Potency (JEG-3) | Potency (OV90) | Potency (PA-1) | Potency (Tov-21-G) | Potency (Tov112D)

Cc1nnc(C(C)C)n1C1CC2CCC(C1)N2CC[C@H](NC(=O)C1CCC(F)(F)CC1)c1ccccc1 (stereo not given in full)
inactive: Potency (Hek293T) | Potency (JEG-3) | Potency (OV90) | Potency (PA-1) | Potency (Tov-21-G) | Potency (Tov112D)

C=C[C@](C)(CC/C=C(\C)C(=O)O)O[C@@H]1OC[C@H](O)[C@H](O)[C@H]1O
inactive: Potency (Hek293T) | Potency (JEG-3) | Potency (OV90) | Potency (SKOV3) | Potency (Tov-21-G) | Potency (Tov112D)

COc1cc(/C=C/CO)ccc1O[C@@H]1O[C@H](CO)[C@@H](O)[C@H](O)[C@H]1O
inactive: Potency (Hek293T) | Potency (JEG-3) | Potency (OV90) | Potency (PA-1) | Potency (Tov-21-G) | Potency (Tov112D)

C[C@@H]1O[C@@H](O[C@H]2[C@H](OC(=O)[C@]34CCC(C)(C)C[C@H]3C3=CCC5[C@@]6(C)C[C@H](O)[C@H](O[C@@H]7O[C@H](CO[C@@H]8OC[C@H](O)[C@H](O)[C@H]8O)[C@@H](O)[C@H](O)[C@H]7O)C(C)(C)C6CC[C@@]5(C)[C@]3(C)C[C@H]4O)OC[C@@H](O)[C@@H]2O)[C@H](O)[C@H](O[C@@H]2OC[C@](O)(CO)[C@H]2O)[C@H]1O[C@@H]1OC[C@H](O)[C@H](O[C@@H]2OC[C@@H](O)[C@H](O)[C@H]2O)[C@H]1O (stereo not given in full)
inactive: activity change, negative = cytotoxicity (Hek293T) 7.42% [at 6.55 µM] | activity change, negative = cytotoxicity (JEG-3) -3.85% [at 6.55 µM] | activity change, negative = cytotoxicity (OV90) -1.75% [at 6.55 µM] | activity change, negative = cytotoxicity (PA-1) 9.54% [at 6.55 µM] | activity change, negative = cytotoxicity (Tov-21-G) -3.09% [at 6.55 µM] | activity change, negative = cytotoxicity (Tov112D) 5.07% [at 6.55 µM]

CC1NC(=O)CNC(=O)C(C(C)C)NC(=O)C2CCCN2C(=O)C(C(C)C)NC(=O)C(Cc2c[nH]c3ccccc23)NC1=O (stereo not given) (cyclo(GAWVPV); configuration not given here)
inactive: Potency (Hek293T) | Potency (JEG-3) | Potency (OV90) | Potency (PA-1) | Potency (Tov-21-G) | Potency (Tov112D)

CCOC(=O)N1CCC(NCCNC(=O)c2ccccc2C)CC1
inactive: Potency (Hek293T) | Potency (JEG-3) | Potency (OV90) | Potency (PA-1) | Potency (Tov-21-G) | Potency (Tov112D)

O=C(c1ccc(NS(=O)(=O)c2cccc3cccnc23)cc1)N1CCN(CC2CC2)CC1
inactive: Potency (Hek293T) | Potency (JEG-3) | Potency (OV90) | Potency (PA-1) | Potency (Tov-21-G) | Potency (Tov112D)

C[C@@H](O)[C@H](N)C(=O)N1CCC[C@H]1C(=O)N1CCC[C@H]1C(=O)N[C@H](C(N)=O)[C@@H](C)O (H-TPPT-NH2)
inactive: activity change, negative = cytotoxicity (Hek293T) 17.1% [at 11.6 µM] | activity change, negative = cytotoxicity (JEG-3) -0.985% [at 11.6 µM] | activity change, negative = cytotoxicity (OV90) -0.207% [at 11.6 µM] | activity change, negative = cytotoxicity (PA-1) -4.12% [at 11.6 µM] | activity change, negative = cytotoxicity (Tov-21-G) 0.205% [at 11.6 µM] | activity change, negative = cytotoxicity (Tov112D) 6.35% [at 11.6 µM]

OC[C@H]1O[C@@H](n2cnc3c(NCc4ccc(O)cc4)ncnc32)[C@H](O)[C@@H]1O
inactive: Potency (Hek293T) | Potency (OV90) | Potency (PA-1) | Potency (SKOV3)

C=Cc1cc(O)cc2nc(-c3ccc(O)c(F)c3)oc12
inactive: Potency (Hek293T) | Potency (JEG-3) | Potency (PA-1) | Potency (SKOV3) | Potency (Tov-21-G) | Potency (Tov112D)

COC1CC(=O)C23C(=O)NC(CC(C)C)C2C(C)C(C)=CC3/C=C(\C)CCC1O (stereo not given)
inactive: Potency (JEG-3) | Potency (OV90) | Potency (PA-1) | Potency (SKOV3) | Potency (Tov-21-G) | Potency (Tov112D)

OC[C@H]1O[C@@H](Oc2cc(O)cc(/C=C/c3ccc(O)cc3)c2)[C@H](O)[C@@H](O)[C@@H]1O
inactive: Potency (OV90)
